Laboratory results published in PubChem BioAssay (NCI).
The panel holds about 79,000 compounds, 15% with a hit somewhere; the sample as a whole holds those more often. Unmarked numbers belong to inactive results. Calls of active or inactive are those of the source. Cut-off read from the data, not from the text of the source: active = growth inhibition above about 70%; inactive = the rest.

Tests used:
[1] = NCI Yeast Anticancer Drug Screen. Data for the rad50 strain (AID 155);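 note: 0% = growth of vehicle-only cultures of the same strain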; details: S. cerevisiae rad50 strain growth inhibition, active compounds read high
Procedure, shortened: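 Genetically altered yeast (DNA repair pathway); compound treatment; growth inhibition vs vehicle ctrl.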

[2] = NCI Yeast Anticancer Drug Screen. Data for the mec2-1 strain (AID 157); details: S. cerevisiae mec2-1 strain, active compounds read high
Procedure, shortened: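 Cells of the genetically defined mec2-1 yeast strain are incubated with test compound. Inhibition of growth is calculated against vehicle-treated controls.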

[3] = NCI Yeast Anticancer Drug Screen. Data for the sgs1 mgt1 strain (AID 161);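 note: 0% = growth of cultures given vehicle only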; details: S. cerevisiae sgs1 mgt1 strain, active compounds read high
Procedure, shortened: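 Inhibition of yeast growth, normalised to vehicle-treated controls, is reported for a strain bearing genetic alterations in DNA damage repair.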

[4] = NCI Yeast Anticancer Drug Screen. Data for the cln2 rad14 strain (AID 165);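 note: 0% = growth equal to vehicle treated cultures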; details: S. cerevisiae cln2 rad14 strain, active compounds read high
Procedure, shortened: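 The screen exposed genetically defined yeast (cln2 rad14) to test compounds and scored growth inhibition relative to vehicle-treated controls.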

[5] = NCI Yeast Anticancer Drug Screen. Data for the bub3 strain (AID 167); details: S. cerevisiae bub3 mutant strain, active compounds read high
Procedure, shortened: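 Yeast carrying a defined mutation is treated with each compound, and growth is compared with that of vehicle-exposed cells to give inhibition.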

[6] = NCI Yeast Anticancer Drug Screen. Data for the mlh1 rad18 strain (AID 175); details: S. cerevisiae mlh1 rad18 strain growth inhibition, active compounds read high
Procedure, shortened: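 Compound-treated yeast growth, normalised to vehicle controls. Strain bears defined DNA repair mutations.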

[7] = at 5.0 µM (retest, dose inferred, filed as 0.5)
[8] = at 50.0 µM (retest, dose inferred, filed as 5.0)

SMILES | growth inhibition [1, 7] | growth inhibition [1, 8] | growth inhibition ([1]; at 50.0 µM) | growth inhibition [2, 7] | growth inhibition [2, 8] | growth inhibition ([2]; at 50.0 µM) | growth inhibition [3, 7] | growth inhibition [3, 8] | growth inhibition ([3]; at 50.0 µM) | growth inhibition [4, 7] | growth inhibition [4, 8] | growth inhibition ([4]; at 50.0 µM) | growth inhibition [5, 7] | growth inhibition [5, 8] | growth inhibition ([5]; at 50.0 µM) | growth inhibition [6, 7] | growth inhibition [6, 8] | growth inhibition ([6]; at 50.0 µM)
COc1ccc(/C=C2\CCC(CN(C)C)C2=O)cc1 (stereo not given) | 19% | 89% (active) | 93.8% (active) | 19% | 99% (active) | 93.3% (active) | 33% | 99% (active) | 93.2% (active) | 27% | 48% | 91.8% (active) | 36% | 99% (active) | 92.6% (active) | 24% | 98% (active) | 88.8% (active)
CC(=O)Nc1ccc2c(c1)/C(=N/O)c1ccccc1-2 | -5% | 76% (active) | 67.2% | -11% | 90% (active) | 42% | -1% | 89% (active) | 74.9% (active) | -11% | 56% | 64.5% | -3% | 77% (active) | 72.4% (active) | 17% | 92% (active) | 77.3% (active)
CCC(=O)/C(=C\I)c1ccccc1 | 26% | 26% | 89.3% (active) | -6% | -6% | 92.2% (active) | 23% | 23% | 86.7% (active) | 8% | 8% | 89.9% (active) | 7% | 7% | 89.5% (active) | 21% | 21% | 85.5% (active)
CCC(=O)N1c2ccccc2CC1c1c[nH]c2ccccc12 (stereo not given) | -4% | 98% (active) | 95.2% (active) | -10% | 98% (active) | 30.8% | -3% | 98% (active) | 77.4% (active) | -56% | 99% (active) | 74.5% (active) | -10% | 78% (active) | 8.15% | 1% | 98% (active) | 93.3% (active)
O=C(Nc1cccc(Br)c1)Oc1cccc2cccnc12 | 61% | 97% (active) | 85.7% (active) | 65% | 99% (active) | 89.8% (active) | 99% (active) | 99% (active) | 85.3% (active) | 76% (active) | 99% (active) | 81.1% (active) | 91% (active) | 73% (active) | 87.8% (active) | 64% | 98% (active) | 85% (active)
O=CNNC(=O)Nc1ccc(Cl)cc1 | 19% | 25% | -1.5% | 10% | 14% | -3.75% | 20% | 11% | -8.8% | 32% | 19% | 22.1% | 4% | 0% | 14.6% | 20% | 21% | 7.2%
O=C(CCN(Cc1ccccc1)Cc1ccccc1)c1ccc2ccccc2c1 | 30% | 55% | 76.2% (active) | 28% | 58% | 55.6% | 59% | 89% (active) | 90.6% (active) | 33% | 61% | 83.8% (active) | 45% | 69% | 60.1% | 35% | 68% | 81.4% (active)
CCOC1(OCC)Oc2c(Cl)c(Cl)c(Cl)c(Cl)c2OC1(OCC)OCC | 11% | 97% (active) | 98.3% (active) | 13% | 98% (active) | 98.9% (active) | 12% | 96% (active) | 98.5% (active) | 16% | 97% (active) | 97.4% (active) | 13% | 97% (active) | 98% (active) | 14% | 96% (active) | 98.7% (active)
O=C(CCl)Oc1c(Br)cc(-c2ccccc2)cc1Br | 32% | 95% (active) | 77.3% (active) | 42% | 99% (active) | 56.1% | 65% | 99% (active) | 88.8% (active) | 57% | 97% (active) | 41.9% | 30% | 98% (active) | 16.9% | 73% (active) | 95% (active) | 82.2% (active)
CN(C)CCC(/C=C/c1ccccc1)=N\Nc1c(F)c(F)c(F)c(F)c1F | -2% | 8% | 58% | -2% | 1% | 8.9% | 2% | -8% | 35.4% | -3% | 6% | -3.55% | 1% | -14% | 40% | -4% | -2% | 86.8% (active)
